Consider 16 compounds from PubChem BioAssay (NCI).

Compounds without any hit were thinned out: in the full panel of roughly 83,000, 20% have a hit.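 Method: cells in 96-well plates; compound added at one concentration; 48 h incubation; percent growth measured; values under 10 scored active.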 Values without a mark were called inactive. Active and inactive are the calls of the source.

Assay in all cases: NCI-60 one-dose screen, 48 h (100 = growth as untreated, 0 = no growth, -100 = all killed)
Holding throughout (conditions): 10 µM unless noted

In experiment [1] the test system is DU-145 prostate.
The test system of experiment [2] is K-562 leukemia.
Experiment [3] concerns MALME-3M melanoma.
Experiment [4] relates to MDA-MB-231 breast.
The test system of experiment [5] is RXF 393 renal.
In experiment [6] the test system is SF-268 CNS.
The test system of experiment [7] is SF-295 CNS.
Experiment [8] concerns SF-539 CNS.
For experiment [9], the system named is UACC-257 melanoma.

Consider `COc1ccc(CNCCCN2C(=O)c3ccc4c5c(ccc(c35)C2=O)C(=O)N(CCCNCc2ccc(OC)c(OC)c2OC)C4=O)c(OC)c1OC`, for which the growth is -96% (active) in experiment [1]; -49.1% (active) in [2]; -78.5% (active) in experiment [3]; -53.1% (active) in experiment [4]; -91.9% (active) in experiment [5]; -88.4% (active) in experiment [6]. Besides, the growth in experiment [7] was -76.8% (active); in experiment [8] it was -80.1% (active); in experiment [9], -97.5% (active).
On to `CC(=O)Oc1cc2ccccc2cc1C(C)C`, for which the growth is 126% in experiment [1]; 117% in [2]; 111% in [3]; 117% in [4]; 102% in experiment [5]; 111% in experiment [6]. Besides, the growth in experiment [7] is 96.8%; in experiment [8], 95%.
For `CC1CCCCC[N+]12CCCC2` (stereo unspecified), the growth in experiment [1] is 105%; in experiment [2], 107%; in experiment [3], 100%; in experiment [4] it was 99%; in experiment [5], 92%; in [6], 109%. The growth in experiment [7] was 92.2%; in experiment [8], 104%; in experiment [9], 104%.
Turning to `CC(=O)N1CCN(CCNC(=O)n2cc(-c3ccncc3)c(-c3ccc(O)c(Cl)c3)n2)CC1`, the growth in experiment [1] was 105%; in experiment [2], 91.8%; in experiment [3], 90.6%; in experiment [4], 107%; in experiment [5], 120%; in experiment [6], 107%. In addition, the growth is 130% in experiment [7], 101% in [8] and 103% in [9].
Regarding `O=C(Nc1ccc(Cl)cn1)C1(c2ccccc2)CCCCC1`, the growth in experiment [1] is 86.5%; in [2], 67.1%; in experiment [3], 112%; in experiment [4], 87.7%; in [5], -1.25% (active); in experiment [6], 108%. In addition, the growth was 110% in experiment [7], 96.7% in [8] and 109% in [9].
As to `COc1cc(NC(C)CCCN)c2nc(C)ccc2c1OC` (stereo unspecified), the growth in experiment [1] is 87.2%; in experiment [2], 78.9%; in experiment [3], 69.9%; in [4] it was 75.6%; in experiment [5] it was 186%; in experiment [6], 109%. Moreover, the growth in experiment [7] was 118%; in [8] it was 93.6%; in [9], 124%.
Consider `COc1cc(NC(C)CCCN)c2nccc(C)c2c1OC` (stereo unspecified), for which the growth was 71.3% in experiment [1]; 65% in experiment [2]; 104% in experiment [3]; 59.5% in [4]; 164% in experiment [5]; 126% in experiment [6]. Further, the growth in [7] is 115%; in experiment [8], 41.3%; in experiment [9], 112%.
Regarding `CN1NC(c2ccccc2)NN(C)C1=O`, the growth is 122% in experiment [1]; 89.3% in experiment [2]; 84.8% in experiment [3]; 108% in experiment [4]; 107% in experiment [5]; 102% in experiment [6]. Further, the growth in experiment [7] is 83.5%; in experiment [8], 106%.
On to `COc1cc(C(=O)Nc2ccc(N(C)C)cc2)cc(OC)c1OC`, for which the growth in experiment [1] is 107%; in experiment [2], 42.8%; in [3] it was 80.6%; in [4], 96.4%; in experiment [5], 95.7%; in [6] it was 99.1%. The growth in experiment [7] is 91.7%; in experiment [8] it was 96.1%.
`OCC(O)C(O)CC1SCCS1` (stereo unspecified): the growth in experiment [1] is 108%; in experiment [2], 83%; in experiment [3] it was 101%; in experiment [4] it was 114%; in [5], 102%; in experiment [6], 99.4%. Also, the growth in experiment [7] was 104%; in experiment [8], 103%; in [9], 105%.
Regarding `COc1cc(N)c2nccc(C)c2c1OC`, the growth in experiment [1] is 100%; in experiment [2], 92.1%; in experiment [3], 95.8%; in experiment [4], 91.2%; in experiment [5] it was -4.59% (active); in [6], 114%. Besides, the growth in experiment [7] was 116%; in [8] it was 82%; in experiment [9], 92.5%.
`COc1ccc(C2C3(C#N)C(N)=NC(=C(C#N)C#N)C23C#N)cc1OC` (stereo unspecified): the growth in experiment [1] was 102%; in experiment [2], 97.1%; in experiment [3], 112%; in [4], 93.2%; in experiment [5], 96.8%; in [6], 121%. For the same compound, the growth in [7] is 108%; in [8], 94.2%; in experiment [9], 102%.
In the case of `CCOC(=O)C1=C(C(F)(F)F)NC(=O)NC1CN1C(=O)c2ccccc2C1=O` (stereo unspecified), the growth is 106% in [1]; 76.1% in experiment [2]; 113% in [3]; 100% in experiment [4]; 106% in experiment [5]; 103% in experiment [6]. The growth in experiment [7] is 104%; in experiment [8] it was 100%; in experiment [9], 103%.
Regarding `Cc1ccnc2c(NC(C)CCCN)cc(O)c(O)c12` (stereo unspecified), the growth was 80.3% in experiment [1]; 80.3% in experiment [2]; 123% in experiment [3]; 75.2% in [4]; 96.2% in experiment [5]; 108% in [6]. Besides, the growth in experiment [7] was 104%; in experiment [8] it was 79.8%; in experiment [9], 97.2%.
On to `COc1cc(OC)c2c(=O)cc(-c3ccccc3)oc2c1`, for which the growth is 111% in [1]; 98.4% in experiment [2]; 97.2% in experiment [3]; 97% in experiment [4]; 99.8% in experiment [5]; 104% in [6]. For the same compound, the growth was 93.8% in experiment [7], 108% in experiment [8] and 97.8% in [9].
Consider `O=C(O)/C(Br)=C/c1c[nH]c2ccc(Br)cc12`, for which the growth is 115% in experiment [1]; 68% in experiment [2]; 106% in experiment [3]; 102% in experiment [4]; 109% in experiment [5]; 124% in [6]. Also, the results for the growth in [7], in experiment [8] and in experiment [9] were 102%, 112% and 117%, respectively.
